Screens deposited in PubChem BioAssay by NMMLSC.
HRas wt GTP = human HRas wildtype GTP binding, change in either direction. GTP binding activity, % at 10 µM. 0.14% of 190,000 active. GST-Ras wt beads, Bodipy-FL-GTP binding, flow cytometry; actives lie on both sides;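 active means GTP binding activity at least 20% away from the 100% baseline, either lowered as inhibitor or raised as activator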;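 further: 0% = unlabeled GTP competition control and 100% = no-compound control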
Target sequence (P01112 whole entry, looked up): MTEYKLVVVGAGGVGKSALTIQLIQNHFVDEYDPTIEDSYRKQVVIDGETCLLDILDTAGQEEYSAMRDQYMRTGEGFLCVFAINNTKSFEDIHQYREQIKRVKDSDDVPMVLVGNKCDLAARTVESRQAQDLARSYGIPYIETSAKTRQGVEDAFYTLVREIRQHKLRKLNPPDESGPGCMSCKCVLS
Rac1 mut GTP = human Rac1 activated mutant GTP binding change; percent activity (GTP binding), % at 10 µM; GST-Rac1 activated beads, fluorescent GTP binding, flow cytometry; actives lie on both sides; 100% means binding = to untreated wells; P63000; AID 764; 0.11% of 190,000 active;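 active means GTP binding at least 20 percentage points away from the 100% baseline, in either direction, so actives lie on both sides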
Rab2A wt mod = changes GTP binding to wildtype dog Rab2A, up or down | GST-Rab2 wt beads, Bodipy-GTP binding, flow cytometry | GTP binding activity, % at 10 µM | 0.19% of 190,000 active | AID 760;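 active means GTP binding activity at least 20 points away from 100%, either lowered or raised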;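 further: 0% = beads with excess unlabeled GTP and 100% = no-compound control corrected for plate trend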
Rab7 wt GTP bind = dog Rab7 wildtype GTP binding, inhibitors and activators | GST-Rab7 beads, fluorescent GTP binding, flow cytometry; actives lie on both sides; untreated = 100%, excess cold GTP = 0% | GTP binding activity (percent of control), % at 10 µM | 0.055% of 190,000 active;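 active means fluorescent GTP binding to Rab7 beads changed by at least 20 points from the 100% baseline, either direction, mostly lower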;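 further: median green fluorescence of bound Bodipy-FL-GTP per Rab7 bead population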
Rac1 wt GTP bind = alters GTP binding to wildtype human Rac1 | 0.27% of 190,000 active | GST-Rac1 beads, fluorescent GTP binding, flow cytometry; actives lie on both sides; 0 = cold GTP competed, 100 = untreated | GTP binding activity (% of control), % at 10 µM;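 active means GTP binding activity at least 20 points away from the 100% control level, either lower or higher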
Cdc42 wt GTP = human Cdc42 wildtype GTP binding change, either direction | percent activity (GTP binding), % at 10 µM | 0.2% of 190,000 active | GST-Cdc42 beads, Bodipy-GTP binding, flow cytometry; actives lie on both sides | P60953;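 active means percent activity GTP binding at least 20 points away from the 100% baseline, either down as inhibitor or up as activator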;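 further: median bead fluorescence of bound Bodipy-FL-GTP at 100 nM; 0% = excess unlabeled GTP control and 100% = no compound control; below 100% means less GTP binding so inhibitor and above means activator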
Target sequence (P60953 whole entry, looked up): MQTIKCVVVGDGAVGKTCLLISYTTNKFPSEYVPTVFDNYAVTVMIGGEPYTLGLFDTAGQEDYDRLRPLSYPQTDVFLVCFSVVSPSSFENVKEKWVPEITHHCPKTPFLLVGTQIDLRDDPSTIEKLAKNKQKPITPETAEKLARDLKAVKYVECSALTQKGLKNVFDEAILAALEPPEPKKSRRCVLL
* hit, by the source's call; [ ] = dose if it differs, or a comment. In the library only some 0.37% were active in any assay of this set; here they are far more common.

SMILES | HRas wt GTP | Rac1 mut GTP | Rab2A wt mod | Rab7 wt GTP bind | Rac1 wt GTP bind | Cdc42 wt GTP
O=[N+]([O-])c1cc2oc3c(c2c(C=NCc2ccccc2)c1O)CCCC3 | 79.0* | 74.0* | 76.0* | 78.0* | 73.0* | 74.0*
CCOC(=O)Oc1ccc2oc(C)c(C(=O)OCCOC)c2c1 | 99.0 | 97.0 | 99.0 | 99.0 | 100.0 | 98.0
Cc1ccc(S(=O)(=O)c2cc3c(=O)n4ccccc4nc3n(C)c2=N)cc1 | 79.0* | 91.0 | 78.0* | 93.0 | 93.0 | 82.0
CCOC(=O)N1CCN(/C=C(\C#N)c2nc3ccccc3s2)CC1 | 121.0*[activator] | 118.0 | 129.0*[activator] | 120.0*[activator] | 124.0*[activator] | 114.0
N#Cc1c(=O)c2nc(NCc3ccccc3)ncc2n2ccccc12 | 83.0 | 90.0 | 80.0 | 85.0 | 79.0* | 84.0
Cc1cc(C)n2nc(SC(C)C(=O)Nc3ccc(Cl)cn3)nc2n1 (stereo unspecified) | 97.0 | 96.0 | 99.0 | 108.0 | 97.0 | 96.0
CN(Cc1ccccc1)S(=O)(=O)c1ccccc1[N+](=O)[O-] | 99.0 | 96.0 | 100.0 | 105.0 | 100.0 | 97.0
CCCn1nc([N+](=O)[O-])c(C(C#N)c2nc3ccccc3o2)c(Cl)c1=O (stereo unspecified) | 98.0 | 93.0 | 95.0 | 98.0 | 100.0 | 96.0
O=C(c1nnsc1S(=O)(=O)c1ccc(Cl)cc1)N1CCOCC1 | 102.0 | 120.0*[activator] | 106.0 | 107.0 | 106.0 | 105.0
Cn1cccc1/C=C1\SC(=S)N(NC(=O)c2ccccc2Cl)C1=O | 89.0 | 89.0 | 83.0 | 90.0 | 78.0* | 88.0
O=[N+]([O-])c1ccccc1/C=N/Nc1nnc(-c2ccccc2)c(-c2ccccc2)n1 | 101.0 | 100.0 | 102.0 | 98.0 | 105.0 | 101.0
COc1cccc(-c2nnc3sc(-c4ccco4)nn23)c1 | 103.0 | 102.0 | 103.0 | 102.0 | 107.0 | 107.0
O=C(Nc1nc2ccccc2[nH]1)c1ccc(F)cc1 | 101.0 | 103.0 | 101.0 | 97.0 | 103.0 | 103.0
O=S(=O)(Nn1cnnc1)c1ccc(F)cc1 | 96.0 | 94.0 | 95.0 | 101.0 | 96.0 | 95.0
COc1ccc2[nH]c3nc(SCC(=O)Nc4ccc5c(c4)OCO5)nnc3c2c1 | 74.0* | 87.0 | 72.0* | 85.0 | 87.0 | 74.0*
COc1ccc(CN2C(=O)/C(=C/c3ccc(-c4ccc(Cl)c(C(=O)O)c4)o3)SC2=S)cc1 | 73.0* | 76.0* | 79.0* | 84.0 | 76.0* | 75.0*
CCC(=O)NCc1c(C)c(C)n(Cc2ccccc2)c1-n1cccc1 | 99.0 | 96.0 | 102.0 | 97.0 | 103.0 | 101.0
Cc1ccc(S(=O)(=O)N2CC3(C)CN(S(=O)(=O)c4ccc(C)cc4)CC(C)(C2)C3O)cc1 (stereo unspecified) | 101.0 | 101.0 | 100.0 | 104.0 | 108.0 | 126.0*[activator]
O=C(COC(=O)CC12CC3CC(CC(C3)C1)C2)Nc1cccnc1Cl | 94.0 | 91.0 | 95.0 | 89.0 | 95.0 | 95.0
O=C(O)c1ccccc1CSc1ncccc1C(=O)O | 94.0 | 93.0 | 93.0 | 94.0 | 97.0 | 94.0
O=C(O)c1cc(-c2ccc(/C=C3\NC(=O)N(c4ccc(Cl)cc4)C3=O)o2)ccc1Cl | 81.0 | 77.0* | 80.0 | 94.0 | 74.0* | 74.0*
Clc1ccc(CN(Cc2ccc(Cl)cc2)c2nn[nH]n2)cc1 | 87.0 | 77.0* | 80.0 | 96.0 | 83.0 | 80.0
NC(=O)COC(=O)c1cccc2c1-c1ccccc1C2=O | 81.0 | 85.0 | 78.0* | 92.0 | 72.0* | 78.0*
Cc1cc2nc3c(=O)n(C4CCCCC4)c(=O)[nH]c3nc2cc1N | 76.0* | 87.0 | 73.0* | 93.0 | 74.0* | 79.0*
Cc1ccc(/C=C2\SC(=S)N(Cc3ccccc3)C2=O)o1 | 89.0 | 88.0 | 90.0 | 89.0 | 89.0 | 88.0
SMILES | HRas wt GTP | Rac1 mut GTP | Rab2A wt mod | Rab7 wt GTP bind | Rac1 wt GTP bind | Cdc42 wt GTP
O=C(COc1ccc(Cl)cc1)NCc1nnc(SCC(=O)N2CCCC2)o1 | 103.0 | 96.0 | 103.0 | 107.0 | 104.0 | 99.0
COc1ccc(CCn2c(C)nc3c(c(=O)c4ccccc4n3C)c2=O)cc1 | 98.0 | 99.0 | 96.0 | 99.0 | 96.0 | 103.0
Cc1ccc(C)c(OCCn2cc(/C=C(\C#N)C(=O)NCc3ccco3)c3ccccc32)c1 | 101.0 | 99.0 | 101.0 | 99.0 | 101.0 | 99.0
Cc1ccc(-c2nnc3c4ccccc4c(C)nn23)cc1NC(=O)CN1CCOCC1 | 96.0 | 97.0 | 94.0 | 95.0 | 97.0 | 96.0
CCOc1ccc(-n2c(C)nc3cc(C(=O)NCc4ccc5c(c4)OCO5)ccc32)cc1 | 80.0 | 79.0* | 71.0* | 86.0 | 77.0* | 77.0*
CS(=O)(=O)Nc1ccccc1C(=O)O | 99.0 | 99.0 | 99.0 | 102.0 | 105.0 | 102.0
Cc1cc(N=NC(=O)c2ccccc2O)c2ccccc2c1O | 83.0 | 82.0 | 78.0* | 91.0 | 74.0* | 76.0*
O=C(O)c1cn(C2CC2)c2cc(N3CCN(S(=O)(=O)c4ccc5c(c4)OCCO5)CC3)c(F)cc2c1=O | 94.0 | 92.0 | 92.0 | 102.0 | 92.0 | 98.0
COc1cc(/C=N/NC(=O)CCN2CCN(Cc3ccccc3)CC2)cc(OC)c1OC | 100.0 | 101.0 | 101.0 | 97.0 | 100.0 | 99.0
Cn1c(=O)c2c(ncn2CC(O)CNc2cccc(Cl)c2)n(C)c1=O (stereo unspecified) | 106.0 | 104.0 | 107.0 | 107.0 | 124.0*[activator] | 107.0
Cc1ccc(Nc2c(F)c(F)c(F)c(F)c2C(=O)O)cc1 | 117.0 | 130.0*[activator] | 127.0*[activator] | 119.0 | 141.0*[activator] | 128.0*[activator]
Cc1ccnc(NC(=O)Cn2cc([N+](=O)[O-])cn2)c1 | 98.0 | 95.0 | 99.0 | 104.0 | 98.0 | 100.0
Cc1cc(=O)[nH]c2c(N=Nc3ccc(O)cc3)c(N)nn12 | 63.0* | 79.0* | 64.0* | 84.0 | 56.0* | 60.0*
CC(C)(C)NC(=O)CSc1nccn1Cc1ccccc1 | 86.0 | 82.0 | 85.0 | 90.0 | 75.0* | 77.0*
Cc1nc(Nc2ccc(C(=O)O)cc2)nc(Nc2ccc(C(=O)O)cc2)c1[N+](=O)[O-] | 60.0* | 77.0* | 55.0* | 84.0 | 62.0* | 55.0*
O=C(c1ccccc1SCc1ccccc1)N1CCOCC1 | 98.0 | 98.0 | 100.0 | 107.0 | 103.0 | 98.0
COc1cc(/C=C2/SC(=S)NC2=O)ccc1OS(=O)(=O)c1ccc(C)cc1 | 97.0 | 98.0 | 96.0 | 96.0 | 96.0 | 98.0
COc1cc([N+](=O)[O-])ccc1N=Nc1c(N)[nH]n(-c2ccccc2)c1=O | 85.0 | 83.0 | 80.0 | 87.0 | 81.0 | 78.0*
CSc1nc2ccc(NS(=O)(=O)c3c(Cl)cccc3Cl)cc2s1 | 83.0 | 79.0* | 78.0* | 84.0 | 79.0* | 81.0
